The list is not random: actives were taken first. Their share in the collection is about 12%.
L major viab: inhibitors of Leishmania major promastigote growth; AID 1063; 9% of 200,000 active; Leishmania major promastigotes, resazurin fluorescence viability; inhibition, % at 10 µM; in the data active means inhibition above about 50%;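 further: promastigotes grown with compound for 44 hours at 28 °C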
CHOP inh: inhibitors of CHOP induction in ER stress response; CHO-K1 CHOP-promoter luciferase, tunicamycin-induced, 15-18 h; inhibition, % at 10 µM; 3.8% of 220,000 active; AID 2732;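 active means compounds that reduced the stress-induced luciferase reporter signal by more than about 70% of percent inhibition, limit read from the data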
WT yeast gro inh: growth inhibition of WT yeast, mitochondrial fusion screen. mitochondrial fusion phenotypic screen, WT strain. inhibition, % at 10 µM. 2.1% of 190,000 active. AID 1362; in the data active means inhibition above about 58%; tested in S. cerevisiae
Arbovirus inh: arbovirus infection inhibition. arbovirus infection cell-based antiviral screen. inhibition, % at 10 µM. 0.37% of 200,000 active. AID 1251; in the data active means inhibition above about 30%
Hits are given with their value; n = inactive; x = no result shown.

SMILES	L major viab	CHOP inh	WT yeast gro inh	Arbovirus inh
Cc1cc(C)n(-c2nc(NC(C)(C)C)nc(NC(C)(C)C)n2)n1	n	78	n	n
Cc1cc(C(=O)N/N=C/C=C/c2cccc([N+](=O)[O-])c2)n[nH]1	57	n	n	n
O=C(Nc1cnn(Cc2ccc(F)cc2)c1)c1noc2c1CCCC2	100	n	n	n
COC(=O)c1c(C)[nH]c(O)c1C=Nc1ccc(C(C)C)cc1	n	n	n	n
CC(C)C1CC(CCNCc2ccc(N(C)C)cc2)(c2ccccc2)CCO1 (centres undefined)	98	n	n	n
CCOc1ccc(CC(=O)NNC(=S)NC)cc1Br	x	n	x	x
Cc1cc2c(cc1Cl)N(C(=O)Nc1ccnc3ccccc13)CC2	x	n	x	x
O=C(Nc1ccc2nc3n(c(=O)c2c1)CCCC3)c1cccc([N+](=O)[O-])c1	n	n	n	n
Cc1cccn2c(=O)c(/C=C(\C#N)C(=O)NCc3ccco3)c(N3CCCCCC3)nc12	x	n	x	x
Cc1ccc(NC(=O)Cn2c(=O)cnc3ccccc32)cc1S(=O)(=O)N(C)C	n	n	n	n
O=C(CN1CCN(c2ccc(O)cc2)CC1)Nc1cc([N+](=O)[O-])ccc1Cl	n	n	n	n
COc1cccc(CNC(=O)C(C(=O)NCc2cccc(OC)c2)c2ncc(C(F)(F)F)cc2Cl)c1	n	n	n	n
CCN1/C(=C\C(=S)Nc2ccccc2)Sc2ccccc21	n	n	69.2	n
CCN(Cc1ccccc1)C(c1ccncc1)c1nnnn1C(C)(C)C (centres undefined)	n	n	n	n
Cc1cc(=O)[nH]c(-c2ccc(C(F)(F)F)cc2)n1	x	n	x	x
CCC(=O)c1cc2c(C)cc(=O)oc2c(C)c1OC(=O)C(C)C	n	n	n	n
COC(=O)C1=CN(C2CC2)C=C(C(=O)OC)C1c1ccc(C(F)(F)F)cc1	88.3	n	n	n
C=CCn1c(SC(C)CC)nc(O)cc1=O (centres undefined)	n	n	n	n
COCCNC(=O)c1onc(CCl)c1C(=O)OC	92	n	n	n
COc1ccc(Cn2c(CCC(=O)Nc3ccc(C)c(C)c3)nc3cccnc32)cc1	n	85.9	n	n
Cc1cccc(OCC(O)CN2CCN(C3CCCCC3)CC2)c1 (centres undefined)	91	n	n	n
N=C1S/C(=C\c2cccc3ccccc23)C(=O)N1c1ccc(F)cc1	n	99	n	n
COc1ccc(C(=O)NCC(=O)N/N=C/C=C/c2ccccc2)cc1OC	n	n	n	n
CN(C(=O)CSc1nc(-c2ccccc2)cn1N)C(c1ccccc1)c1ccccc1	100	n	n	n
CC(Nc1cccc2ccccc12)C(=O)N/N=C/c1ccc([N+](=O)[O-])cc1 (centres undefined)	n	82	n	n
SMILES	L major viab	CHOP inh	WT yeast gro inh	Arbovirus inh
Cc1ccc(-c2csc(NC(=O)C3=NN(c4ccccc4)C(=O)CC3)n2)cc1	n	n	n	66.8
CC(C)N1CCC(N2CCN(C3CCCC3)CC2CCO)CC1 (centres undefined)	n	n	n	n
C(#Cc1ccc(C#CCN2CCCC2)cc1)CN1CCCC1	92	n	n	n
O=C(Nc1ccc(C(F)(F)F)cc1)c1cc(S(=O)(=O)NCC2COc3ccccc3O2)ccc1F (centres undefined)	n	82	82	n
CCNC(=S)N(Cc1ccco1)Cc1cc2cc(OCC)ccc2[nH]c1=O	n	n	n	n
Cc1onc(-c2ccccc2)c1C(=O)N(Cc1ccco1)Cc1cccs1	n	n	n	n
COc1ccc(CN2CCN(CCC(C)C)C(CCO)C2)cc1Cn1cncn1 (centres undefined)	n	n	n	n
Nc1nnc(CC(=O)N/N=C/c2ccccc2OCc2ccc(F)cc2)s1	x	n	x	x
O=C(O)CN=C(NS(=O)(=O)c1ccccc1)c1ccccc1	n	n	n	n
CC12CC3(C)CC(C)(C1)CC(C(=O)NC(=S)NC(C)(C)C)(C2)C3	n	n	70	n
O=C1CSC(=NC2CCCCC2)N1	n	n	84	n
O=C(Nc1cc(SCCO)cc([N+](=O)[O-])c1)c1ccco1	61	n	n	n
Clc1cc(Br)ccc1OCCCn1ccnc1	97	n	n	n
COc1ccc(S(=O)(=O)N2CCOCC2)cc1NC(=O)CN1CCCC1	n	n	n	n
CCC(CCC(=O)NNC(=O)Cc1ccc([N+](=O)[O-])cc1)C(=O)O (centres undefined)	x	n	x	x
Cc1cc(C)cc(OCC(=O)N2N=C(C(F)(F)F)CC2(O)C(C)(C)C)c1 (centres undefined)	n	78	n	n
S=c1[nH]nc(-c2ccccn2)n1/N=C/c1cccc2ccccc12	50	n	n	n
COc1cccc(C(c2nnnn2Cc2ccco2)N2CCN(c3cccc(C)c3C)CC2)c1OC (centres undefined)	58	n	n	n
O=C(Cc1cccs1)Nc1nc2c(ccc3ccccc32)s1	n	81	n	n
CCOc1cc(/C=C2/NC(=O)NC2=O)cc(Br)c1OCc1ccc(C(=O)O)cc1	n	n	n	n
Cc1[nH]nc2c1C(c1ccc(-c3ccccc3C#N)o1)C(C#N)=C(N)O2 (centres undefined)	100	n	n	n
COc1ccc(C[C@H]2CN3C(=NC[C@H]3C)N2CCNC(=O)c2ccc(C)c(Br)c2)cc1	53	n	n	n
CCOC(=O)c1sc2nc(NC(=O)C3CC3)sc2c1C	n	98.7	n	n
CC(C)CSc1nc2c(c(=O)[nH]c(=O)n2C)n1CC(O)COc1cccc2ccccc12 (centres undefined)	n	80	n	n
CC1CCCC(n2c(=S)[nH]c3ccccc3c2=O)C1C (centres undefined)	n	94	n	n
SMILES	L major viab	CHOP inh	WT yeast gro inh	Arbovirus inh
COC(=O)c1cc2ccsc2n1Cc1nc(-c2ccc(Cl)cc2)oc1C	99	n	n	n
CC(/C=C/c1ccccc1)=N/NC(=O)Cn1nnc(N)n1	x	n	x	x
Cc1ccc(S(=O)(=O)NCC[C@@]2(C)C3CCC2(C)C(=O)C3)cc1 (some centres undefined)	x	n	x	x
CCOC(=O)C1CCCN(C(=O)c2sc3nc(-c4ccc(OC)cc4)cn3c2C)C1 (centres undefined)	100	n	n	n
Cc1cc(Cl)c(S(=O)(=O)NC2CCCC2)cc1OCC(=O)NC1CCCCC1	n	70	n	n
O=C(c1ccc(Oc2ccc([N+](=O)[O-])cc2Cl)cc1)N1CCCC1	n	n	n	n
COc1ccc(-c2nc(-c3ccccc3)nc(N3CCN(C)CC3)c2C#N)cc1	n	n	n	n
COc1cc(NC(=O)COC(=O)/C=C/c2ccc(OC)c(OC)c2)cc(OC)c1	n	n	n	n
Cc1ccccc1C(=O)N1CCN(c2ncnc3c2cnn3-c2ccccc2)CC1	n	n	n	n
Nc1nc(Nc2ccc(Cl)cc2Cl)nc(C(F)(F)F)n1	n	75	n	n
Cn1c(Sc2ccc(Br)cc2)c(C=O)c2ccccc21	57	n	n	n
Cc1cccc(NC(=S)c2nc3ccccc3s2)c1	n	n	67	n
Cc1cc(C)c(C)c(C(=O)CSc2nnc(C)c(=O)[nH]2)c1C	n	n	n	n
O=C(c1ccco1)N1C(=O)c2cccc3c(S(=O)(=O)N4CCCC4)ccc1c23	n	74.2	n	n
COc1ccc(C(=O)OCc2cc3cccc(C)c3[nH]c2=O)cc1	n	81	n	n
